Reference: the supplement of paper PMC10811239
Structures can show the parent of a compound that is named as a salt.

Columns and labels:
Test in all cases: bioluminescence (viable cell) signal fold change after vs before treatment, normalised to DMSO (ratio); higher = more tumour cell growth / less inhibition
Settings in all cases: 10 µM; treatment time 6 days
[1] = tested on: LEGO organoid PT (PTEN-/-; TP53-/-)
Procedure: (§1)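 Luc2-labelled iPSC-derived glioblastoma-like organoids (LEGOs, genotypes PT = PTEN-/-;TP53-/-, PTCC = plus CDKN2A/B-/-, PTN = plus NF1-/-) were treated with 10 uM drug for 6 days (applied every other day) at 37 C. Bioluminescence imaging was done before treatment and 2 days after the last dose. BLI signals were normalised to the DMSO control on the same day and then to the pre-treatment signal (N=3).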

[2] = tested on: LEGO organoid PTCC (PTEN-/-; TP53-/-; CDKN2A-/-; CDKN2B-/-)
Procedure: as §1

[3] = tested on: LEGO organoid PTN (PTEN-/-; TP53-/-; NF1-/-)
Procedure: as §1

Compound	bioluminescence [1]	bioluminescence [2]	bioluminescence [3]
CS(=O)(=O)OCCCCOS(C)(=O)=O [Busulfan]	2.15	1.3	2.3
C[C@@H]1O[C@@H]1P(=O)(O)O.NC(CO)(CO)CO [Fosfomycin Tromethamine]	0.757	1.69	0.813
C[C@@H]1C[C@H]2[C@@H]3CCC4=CC(=O)C=C[C@]4(C)[C@@]3(F)[C@@H](O)C[C@]2(C)[C@@]1(O)C(=O)CO [Dexamethasone]	0.763	1.28	1.71
CNS(=O)(=O)Cc1ccc2[nH]cc(CCN(C)C)c2c1.O=C(O)CCC(=O)O [Sumatriptan succinate]	1.23	0.433	1.05
Cc1c(C)c2c(c(C)c1O)CC[C@@](C)(CCC[C@H](C)CCC[C@H](C)CCCC(C)C)O2 [α-Vitamin E]	1.31	1.41	2.48
CCCC(CCC)C(=O)O.CCCC(CCC)C(=O)[O-].[Na+] [Divalproex Sodium]	0.727	0.404	0.401
COc1cccc2c1C(=O)c1c(O)c3c(c(O)c1C2=O)C[C@@](O)(C(=O)CO)C[C@@H]3O[C@H]1C[C@H](N)[C@@H](O)[C@H](C)O1.Cl [Epirubicin hydrochloride]	0	0	0.00894
COc1ccccc1Oc1c(NS(=O)(=O)c2ccc(C(C)(C)C)cc2)nc(-c2ncccn2)nc1OCCO [Bosentan]	0.81	1.68	1.28
Cl.O.O=C1Cc2cc(CCN3CCN(c4nsc5ccccc45)CC3)c(Cl)cc2N1 [Ziprasidone hydrochloride monohydrate]	0.909	1.05	0.716
CN(C)CC(c1ccc(O)cc1)C1(O)CCCCC1 (centres undefined) [Desvenlafaxine]	1.01	1.07	0.36
CCc1c2c(nc3ccc(OC(=O)N4CCC(N5CCCCC5)CC4)cc13)-c1cc3c(c(=O)n1C2)COC(=O)[C@]3(O)CC.Cl.O.O.O [Irinotecan hydrochloride trihydrate]	0.98	0.793	1.15
C[C@@H]1COCCN1c1cc(C2([S@](C)(=N)=O)CC2)nc(-c2ccnc3[nH]ccc23)n1 [Ceralasertib]	0.917	1.4	0.823
CCOC(=O)C1=C(C)NC(C)=C(C(=O)OC)C1c1cccc(Cl)c1Cl (centres undefined) [Felodipine]	1.06	1.16	1.04
O=C(CCCN1CC=C(n2c(=O)[nH]c3ccccc32)CC1)c1ccc(F)cc1 [Droperidol]	1.37	0.69	0.372
Cc1cccc(C)c1OCC(=O)N[C@@H](Cc1ccccc1)[C@@H](O)C[C@H](Cc1ccccc1)NC(=O)[C@H](C(C)C)N1CCCNC1=O [Lopinavir]	1.02	0.969	0.66
Cc1cccc(N(C)C(=S)Oc2ccc3ccccc3c2)c1 [Tolnaftate]	1.01	0.931	1.31
COc1cc2c(Nc3ccc(Br)cc3F)ncnc2cc1OCC1CCN(C)CC1 [Vandetanib]	1.32	0.918	0.168
O.O.O.O.O.O.O.O=C1CN(/N=C/c2ccc(-c3ccc([N+](=O)[O-])cc3)o2)C(=O)[N-]1.O=C1CN(/N=C/c2ccc(-c3ccc([N+](=O)[O-])cc3)o2)C(=O)[N-]1.[Na+].[Na+] [Dantrolene sodium hemiheptahydrate]	0.935	2.4	2.84
CCc1cc2c(cc1N1CCC(N3CCOCC3)CC1)C(C)(C)c1[nH]c3cc(C#N)ccc3c1C2=O [Alectinib]	1.13	2.57	0.961
CCCCCOC(=O)Nc1nc(=O)n([C@@H]2O[C@H](C)[C@@H](O)[C@H]2O)cc1F [Capecitabine]	2.21	1.71	6.04
Nc1ncnc2c1ncn2[C@@H]1O[C@H](CO)[C@@H](O)[C@H]1O [Adenosine]	2.1	0.746	0.654
CCCC(CCC)C(=O)[O-].[Na+] [Valproic acid sodium salt]	1.11	1.23	2.43
CN(C)C(=N)NC(=N)N [Metformin]	0.733	1.89	2.37
COc1ccc([C@@H]2CC(=O)c3c(O)cc(O[C@@H]4O[C@H](CO[C@@H]5O[C@@H](C)[C@H](O)[C@@H](O)[C@H]5O)[C@@H](O)[C@H](O)[C@H]4O)cc3O2)cc1O [Hesperidin]	1.16	0.805	1.75
O=C1CCC(N2C(=O)c3ccccc3C2=O)C(=O)N1 (centres undefined) [Thalidomide]	3.97	0.79	1.38
O=C(c1cc(Cc2n[nH]c(=O)c3ccccc23)ccc1F)N1CCN(C(=O)C2CC2)CC1 [Olaparib]	1.23	1.32	0.865
CC(C(=O)O)c1cccc(C(=O)c2ccccc2)c1 (centres undefined) [Ketoprofen]	0.893	1.2	1.02

Compound	bioluminescence [1]	bioluminescence [2]	bioluminescence [3]
COc1cc2c(cc1OC)C(=O)C(CC1CCN(Cc3ccccc3)CC1)C2.Cl (centres undefined) [Donepezil HCl]	0.543	0.812	0.746
CN1CCN(CCCN2c3ccccc3Sc3ccc(C(F)(F)F)cc32)CC1.Cl.Cl [Trifluoperazine dihydrochloride]	0.771	1.31	1.23
N[C@@H](CC(=O)O)C(=O)O [L-Aspartic acid]	0.844	1.1	0.451
CCCOc1ccc(S(=O)(=O)NCCC2CCCN2C)cc1-c1nc2c(CCC)nn(C)c2c(=O)[nH]1 (centres undefined) [Udenafil]	1.36	1.32	1.09
CCCCS(=O)(=O)N[C@@H](Cc1ccc(OCCCCC2CCNCC2)cc1)C(=O)O [Tirofiban]	0.741	1.21	0.848
CN[C@H](CC(C)C)C(=O)N[C@H]1C(=O)N[C@@H](CC(N)=O)C(=O)N[C@H]2C(=O)N[C@H]3C(=O)N[C@H](C(=O)N[C@H](C(=O)O)c4cc(O)cc(O)c4-c4cc3ccc4O)[C@H](O)c3ccc(c(Cl)c3)Oc3cc2cc(c3O[C@@H]2O[C@H](CO)[C@@H](O)[C@H](O)[C@H]2O[C@H]2C[C@](C)(N)[C@H](O)[C@H](C)O2)Oc2ccc(cc2Cl)[C@H]1O [Vancomycin]	1.48	0.957	0.868
CCC1=CC2CN(C1)Cc1c([nH]c3ccccc13)[C@](C(=O)OC)(c1cc3c(cc1OC)N(C)[C@H]1[C@@](O)(C(=O)OC)[C@H](OC(C)=O)[C@]4(CC)C=CCN5CC[C@]31[C@@H]54)C2.O=C(O)[C@H](O)[C@@H](O)C(=O)O.O=C(O)[C@H](O)[C@@H](O)C(=O)O (some centres undefined) [Vinorelbine ditartrate]	0.558	0.445	1.54
NC(=O)N1c2ccccc2C=Cc2ccccc21 [Carbamazepine]	0.803	0.95	1.42
CN(C)CCc1c[nH]c2ccc(Cn3cncn3)cc12.O=C(O)c1ccccc1 [Rizatriptan benzoate]	0.898	1.84	0.666
C#Cc1cccc(Nc2ncnc3cc(OCCOC)c(OCCOC)cc23)c1 [Erlotinib]	0.504	4.27	1.82
CCCCOc1ccc(C(=O)CCN2CCCCC2)cc1.Cl [Dyclonine hydrochloride]	0.967	1.03	1.13
COC(=O)/C=C/C(=O)OC [Dimethyl fumarate]	0.759	0.94	1.44
Cc1oncc1C(=O)Nc1ccc(C(F)(F)F)cc1 [Leflunomide]	2.01	1.3	3.5
CCOC(=O)c1ccc(C#Cc2ccc3c(c2)C(C)(C)CCS3)nc1 [Tazarotene]	1.52	1.42	1.11
CCN(CC)CCNC(=O)c1c(C)[nH]c(/C=C2\C(=O)Nc3ccc(F)cc32)c1C [Sunitinib]	0.391	0.536	0.687
CC(C)CN(C[C@@H](O)[C@H](Cc1ccccc1)NC(=O)O[C@H]1CCOC1)S(=O)(=O)c1ccc(N)cc1 [Amprenavir]	0.802	0.498	0.695
CN(C)CCOC(C)(c1ccccc1)c1ccccn1.O=C(O)CCC(=O)O (centres undefined) [Doxylamine succinate]	0.83	1.17	0.999
CN(C)CCCN1c2ccccc2CCc2ccc(Cl)cc21.Cl [Clomipramine hydrochloride]	0.859	0.71	1.5
FC(F)(F)C(Cl)Br (centres undefined) [Anestan]	1.01	0.664	1.3
N[C@H]1CONC1=O [L-Cycloserine]	0.758	1.26	0.884
NCC[C@H](O)C(=O)N[C@@H]1C[C@H](N)[C@@H](O[C@H]2O[C@H](CN)[C@@H](O)[C@H](O)[C@H]2O)[C@H](O)[C@H]1O[C@H]1O[C@H](CO)[C@@H](O)[C@H](N)[C@H]1O.O=S(=O)(O)O.O=S(=O)(O)O [Amikacin disulfate]	1.24	1.21	0.614
NC(=O)c1cnccn1 [Pyrazinamide]	0.603	1.24	1.72
Nc1nc2c(ncn2COCCO)c(=O)[nH]1 [Aciclovir]	2.34	2.16	4.45
NC(=O)N1c2ccccc2CC(=O)c2ccccc21 [Oxcarbazepine]	0.572	0.951	1.05
COc1cc2c(cc1OC)C(=O)C(CC1CCN(Cc3ccccc3)CC1)C2 (centres undefined) [Donepezil]	0.84	0.645	1.1
CCC(C)n1ncn(-c2ccc(N3CCN(c4ccc(OC[C@H]5CO[C@](Cn6cncn6)(c6ccc(Cl)cc6Cl)O5)cc4)CC3)cc2)c1=O (some centres undefined) [Itraconazole]	1.69	0.596	1.31
